PubChem BioAssay AID624488 (Broad Institute, 2012)
Potency and affinity values are given separately. Calls of active or inactive are those of the source.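 How the source made its calls: active means compounds that lower cell ATP signal, with a fitted half-maximal concentration within a set limit; inconclusive means flat curve with moderate signal loss, or poor fit; inactive means the rest.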

Test: A375 melanoma cell cytotoxicity, dose response, counter-screen for MITF inhibitor project, CellTiter-Glo luminescence, dry powder, set 6 (AID 624488)
Conditions: A375 viability, CellTiter-Glo ATP luminescence, 24 h; series mostly up to 35 µM

Structure (SMILES)	outcome
NC1=C(NS(=O)(=O)c2ccc(Br)cc2)C(=O)c2ccccc2C1=O	inactive
O=C1C=C(NS(=O)(=O)c2ccc(Br)cc2)C(=O)c2ccccc21	inactive
O=C1C=C(NS(=O)(=O)c2cccs2)C(=O)c2ccccc21	inactive
NC1=C(NS(=O)(=O)c2ccc(Br)s2)C(=O)c2ccccc2C1=O	inactive
CNC1=CC(=O)c2ccccc2C1=O	inactive
O=C1C=C(NS(=O)(=O)c2ccccc2)C(=O)c2ccccc21	inactive
NC1=C(NS(=O)(=O)c2cccs2)C(=O)c2ccccc2C1=O	inactive
O=C1C(NS(=O)(=O)c2ccccc2)=C(c2ccccc2)C(=O)c2ccccc21	inactive
